Assay outcomes: PubChem, National Center for Advancing Translational Sciences (NCATS)
ALOX12 inhib: qHTS Assay for Inhibitors of 12-hLO (12-human lipoxygenase) | 150,000 tested, 0.12% active | Polyunsaturated fatty acid lipoxygenase ALOX12 (Homo sapiens), P18054 | Potency, µM (series often up to 57.1 µM), inactives show at the top dose activity change, negative = inhibition, hits mostly inhibitors | purified 12-hLO, xylenol orange hydroperoxide absorbance; also: potency is read from the fitted curve at half-maximal effect; nearly all actives have a fitted effect of over 55% in size
Target sequence (P18054 whole entry, looked up): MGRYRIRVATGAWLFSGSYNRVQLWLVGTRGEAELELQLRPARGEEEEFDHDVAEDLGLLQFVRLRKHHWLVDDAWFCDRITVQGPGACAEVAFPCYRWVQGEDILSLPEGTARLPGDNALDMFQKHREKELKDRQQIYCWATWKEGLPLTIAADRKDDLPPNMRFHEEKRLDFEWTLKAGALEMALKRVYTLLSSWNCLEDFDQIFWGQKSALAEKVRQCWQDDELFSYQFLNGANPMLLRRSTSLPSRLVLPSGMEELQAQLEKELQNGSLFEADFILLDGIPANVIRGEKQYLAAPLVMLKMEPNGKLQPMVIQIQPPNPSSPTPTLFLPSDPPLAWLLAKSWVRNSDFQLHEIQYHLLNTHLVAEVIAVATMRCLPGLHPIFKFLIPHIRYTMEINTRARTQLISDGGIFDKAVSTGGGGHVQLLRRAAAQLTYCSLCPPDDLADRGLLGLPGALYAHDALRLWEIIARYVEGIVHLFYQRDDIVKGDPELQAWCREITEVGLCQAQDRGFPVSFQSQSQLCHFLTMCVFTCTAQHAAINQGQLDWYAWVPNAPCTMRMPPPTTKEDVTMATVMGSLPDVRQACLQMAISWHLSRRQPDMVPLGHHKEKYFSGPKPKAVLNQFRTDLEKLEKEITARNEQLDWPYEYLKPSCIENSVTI
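Xylenol orange chromogenic assay: hydroperoxide from 12hLO oxidises Fe(II), giving red-shifted Fe(III)-XO absorbance. Conditions: 150 nM enzyme, 40 uM arachidonic acid, 25 mM Hepes pH 7.0, 0.01% Triton X-100, 30 min, room temperature.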
ALDH1A1 block: qHTS Assay for Inhibitors of Aldehyde Dehydrogenase 1 (ALDH1A1); Purified ALDH1A1, NADH fluorescence, propionaldehyde substrate; Potency, µM (doses to about 75.3 µM), inactives show top-dose activity, negative = inhibition, actives largely listed as inhibitors; 220,000 tested, 7.3% active; active = well fitted inhibition curve with a large enough effect, not every such curve was filed as active; inconclusive = small, poorly fitted or top-dose-only effect, or another doubt; inactive = no such curve, though single readings can be large or run the other way;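 also: potency is read from the fitted curve at half-maximal effect; plate controls were no enzyme wells and a reference inhibitor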
NPSR antagonist: qHTS Assay for Antagonists of the Neuropeptide S Receptor: cAMP Signal Transduction | CHO-NPSR cells, cAMP TR-FRET, antagonist mode | 220,000 tested, 1% active | Potency, µM (highest dose often 38.3 µM), for inactives: at the highest dose activity change, negative = inhibition, most hits filed as inhibitors | AID 1461, 2008; also: potency is read from the fitted curve at half-maximal effect; nearly all actives have a fitted effect of over 50% in size
HPGD inh: qHTS Assay for Inhibitors of HPGD (15-Hydroxyprostaglandin Dehydrogenase); 15-hydroxyprostaglandin dehydrogenase [NAD(+)] (Homo sapiens), P15428; purified HPGD, NADH fluorescence kinetic, PGE2 substrate; Potency, µM, inactives show at the highest dose activity change, negative = inhibition, most hits filed as inhibitors; 150,000 tested, 4.3% active; active = well fitted inhibition curve with a large enough effect, not every such curve was filed as active; inconclusive = small, poorly fitted or top-dose-only effect, or another doubt; inactive = no such curve, though single readings can be large or run the other way; also: potency is read from the fitted curve at half-maximal effect
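20 nM HPGD preincubated 15 min at room temperature with compound in 50 mM Tris-HCl pH 8, 0.01% Tween 20. Started with 1 mM NAD+ and 30 uM prostaglandin E2; NADH fluorescence (360/450 nm) read 5 times over 30-s intervals, last minus first.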
IMPase Li inh: qHTS Assay for Identifying the Cell-Membrane Permeable IMPase Inhibitors: Potentiation with Lithium | AID 1457, 2008 | CHO-M1 cells, IP1 TR-FRET (IP-One), carbachol + lithium | Potency, µM (highest dose often 59.4 µM), for the others: at the top dose activity, negative = IMPase inhibition, most hits filed as inhibitors | 210,000 tested, 0.35% active;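 also: IP1 builds up when IMPase is blocked and the TR-FRET signal falls; potency is read from the fitted curve at half-maximal effect; plate controls were basal vehicle for no effect and high inhibitor control for full effect; nearly all actives have a fitted effect of over 50% in size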
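CHO-M1, 2000 cells/well, 16–30 h culture; cpd + low Li+, 30 min 37C; lysis with d2-IP1/Eu-anti-IP1 Ab, 10 min RT; TR-FRET 665/620 ratio and 620 channel; AC50 via Hill.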
IMPase cell inh: qHTS Assay for Identifying the Cell-Membrane Permeable IMPase Inhibitors | 120,000 tested, under 10 active | Inositol monophosphatase 1 (Rattus norvegicus), P97697 | inhibition (IP1 accumulation), % at 46.1 µM | CHO-M1 cells, IP1 accumulation, HTRF TR-FRET ratio; active = well fitted curve in the direction sought with a large enough effect in the signal ratio, not every such curve was filed as active; inconclusive = small, poorly fitted or top-dose-only effect, or a change in a side signal; inactive = no such curve, though single readings can be large or run the other way; the % refers to the signal ratio;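 also: cells stimulated with carbachol in lithium chloride buffer; plate controls were DMSO basal wells for no effect and reference inhibitor wells for full effect; higher means more IMPase inhibition seen as more IP1 and lower FRET ratio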
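In this qHTS, compounds (final up to 46 uM) act on CHO-M1 cells that are then activated through the M1 receptor with carbachol, in pH 7.4 buffer containing 50 mM LiCl, for 30 min. IP1 accumulation is quantified by the IP-One immunoassay.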
* marks the source's active call; other numbers are inactive results; u = inconclusive; x = no result given; [ ] = another dose, or the depositor's remark. An excerpt weighted towards active compounds, which were near 8.9% of everything screened. Unless noted, calls follow the shape of the dose curve; as a rule, active = well fitted curve in the direction sought with a large enough effect; inconclusive = small, poorly fitted or top-dose-only effect, or another doubt; inactive = no such curve, though single readings can be large; an effect the other way counts as inactive or inconclusive. Unless noted, % is scaled to controls: 0 for no effect and ±100 for the full control effect.

SMILES | ALOX12 inhib | ALDH1A1 block | NPSR antagonist | HPGD inh | IMPase Li inh | IMPase cell inh
CCn1c(SCC(=O)Nc2ccc(C(C)=O)cc2)nc2nc3c(cc2c1=O)CCCC3 | -1% | 0.89µM* | -4%[46.1 µM] | -14% | 14%[38.3 µM] | 6
O=C(C1CCN(C2CC(=O)N(Cc3ccccc3)C2=O)CC1)N1CCCCCC1 (centres undefined) | 0% | 11µM* | -5%[46.1 µM] | u | 16%[38.3 µM] | 3
COc1cc(OC)c(C2=NOC(C(=O)N3CCc4ccccc4C3)C2)cc1Cl (centres undefined) | -1% | -12% | -19%[46.1 µM] | 11µM* | 24%[38.3 µM] | 8
Cn1c(=O)c2c(nc(CN3CCN(Cc4ccccc4)CC3)n2Cc2cccc(Cl)c2)n(C)c1=O | -8% | u | u | 5% | 20%[38.3 µM] | 6
N#Cc1c(-c2cccnc2)c2c([nH]c1=S)CCCC2 | -19% | u | -3%[46.1 µM] | x | x | -5
CCOC(=O)C1(C)/C(=N/Nc2ccc(Cl)cc2)C(=O)C(=O)N1c1ccccc1 (centres undefined) | u | u | -20%[46.1 µM] | u | 10%[38.3 µM] | 5
COc1cc(NS(=O)(=O)c2ccc(NC(=S)NC(=O)c3sc4cc(F)ccc4c3Cl)cc2)nc(OC)n1 | 4% | 8.9µM* | -30% | 16µM* | -14% | -26
O=[N+]([O-])c1ccc(N2CCN(Cc3ccccc3)CC2)nc1 | x | 20µM* | -23% | x | 31% | x
O=C(COC(=O)c1ccc[nH]c1=O)NCCc1ccc(F)cc1 | x | 10% | 8% | x | -2% | x
CCN(CC)c1ccc(C(=O)NNC(=O)CCl)cc1 | x | 10µM* | -33% | x | -1% | x
Cc1nn(Cc2ccccc2Cl)c2sc(C(=O)NC(C)(C)C)cc12 | -7% | -6% | u | -17% | 16%[38.3 µM] | 7
Cc1cccc(Nc2nnc(SCC(=O)Nc3ccccc3[N+](=O)[O-])s2)c1C | -6% | 1.3µM* | -11% | u | -12% | x
COc1ccnc(CSC(N)=Nc2ccccc2OC)c1 | -1% | 25µM* | -8%[46.1 µM] | -8% | 33% | -4
CN(C)S(=O)(=O)c1ccc(N2CCN(S(=O)(=O)c3ccc(F)cc3)CC2)c(Cl)c1 | -4% | 7% | -19%[46.1 µM] | -3% | 14%[38.3 µM] | -7
O=C(c1c[nH]c(C(=O)C(Cl)(Cl)Cl)c1)c1ccccc1Br | x | 1.8µM* | -2% | x | -2% | x
c1ccc(-c2csc(NNC3=NCCCCC3)n2)cc1 | u | 32µM* | -19%[46.1 µM] | u | 38%[38.3 µM] | 11
C=CCn1c(SCC(=O)Nc2ccc(-c3nc4ccc(C)cc4s3)cc2)nnc1-c1ccncc1 | -1% | u | 2%[46.1 µM] | u | u | 1
O=C(Cn1c(=O)oc2ccccc21)Nc1ccc(C(=O)O)cc1 | x | x | x | x | x | -9
CCN(CC)C(=O)CSc1nc(N)c(C(=O)Nc2ccc(OC)cc2)s1 | 2% | u | 4% | -19% | 2% | x
Cc1[nH][nH]c(=O)c1C(c1ccc(-c2ccc(Cl)cc2Cl)o1)c1c(C)[nH][nH]c1=O | -13% | u | -4%[46.1 µM] | u | 32%[38.3 µM] | -5
CCCc1cc(=O)[nH]c(SCC(=O)N2CCN(S(=O)(=O)c3ccccc3)CC2)n1 | 1% | -11% | 2% | -6% | 4% | x
CC(=O)c1cccc(S(=O)(=O)NC2CCCCCC2)c1 | -3% | 10µM* | 13% | -14% | 4% | x
C/C(=N\S(=O)(=O)c1ccc(C)cc1)N1CCN(S(=O)(=O)c2ccccc2)C1 | -11% | 4µM* | 0%[46.1 µM] | -10% | 12%[38.3 µM] | u
O=C(NCc1ccccc1)c1cccc(COc2ccc3c(c2)CCC3)c1 | -1% | 2% | -11% | -8% | 7% | 7
CCCCCn1c(SCc2ccncc2)nc2cc(C(=O)NCc3ccco3)ccc2c1=O | 5% | u | u | -21% | 21%[38.3 µM] | 7
SMILES | ALOX12 inhib | ALDH1A1 block | NPSR antagonist | HPGD inh | IMPase Li inh | IMPase cell inh
CCc1cc(C(=O)Cc2cnn(-c3ccccc3)c2)c(O)cc1O | u | u | -13%[46.1 µM] | u | u | 0
Cc1cccc(-n2nnnc2SCC(=O)c2cc(C)n(Cc3ccco3)c2C)c1 | -8% | 18µM* | -23%[46.1 µM] | -8% | 3%[38.3 µM] | -4
CCn1cc(C(=O)N2CCN(c3ccc([N+](=O)[O-])cc3)CC2)c(=O)c2ccc(C)nc21 | x | 25µM* | -41% | x | -4% | x
CCOC(=O)c1c(C)[nH]c(C2=NNC(=Nc3ccccc3)SC2)c1C | -19% | 13µM* | -27%[46.1 µM] | x | x | 7
COc1ccc(-c2nc(S(=O)(=O)c3ccccc3)c(N3CCC(C)CC3)o2)cc1 | x | x | x | x | x | -2
N#CSCC(=O)c1cccc2ccccc12 | 0% | 1.6µM* | -18% | u | -8% | x
COc1ccc(CCC(=O)NCCc2cn3c(C)csc3n2)cc1 | -2% | 18µM* | -9%[46.1 µM] | -6% | 2%[38.3 µM] | -8
CCC(c1nnc(SCC(=O)Nc2cccc(S(N)(=O)=O)c2)n1Cc1ccccc1)N(C)C (centres undefined) | x | x | 19% | x | x | x
Cn1c(=O)c2c(-c3ccc(C(C)(C)C)cc3)n(CC3CCCO3)cc2n(C)c1=O (centres undefined) | -4% | u | -14%[46.1 µM] | -19% | -4%[38.3 µM] | 2
Cc1ccc(-n2nc3ccc(NC(=O)COc4ccccc4)cc3n2)cc1Cl | x | x | x | x | x | -18
Fc1c(F)c(F)c(CSc2nc3ccccc3[nH]2)c(F)c1F | 0% | 4% | 5%[46.1 µM] | -13% | -8%[38.3 µM] | -1
CC1Cc2ccccc2N1C(=S)Nc1ccc(S(N)(=O)=O)cc1 (centres undefined) | -2% | -5% | 9% | -4% | 6% | x
COc1cccc(CN(CC2CCCO2)S(=O)(=O)c2ccc(S(=O)(=O)N(C)C)cc2)c1 (centres undefined) | 0% | 2.8µM* | -26%[46.1 µM] | -13% | 36%[38.3 µM] | 14
C=CS(=O)(=O)c1ccc(Oc2ccc(S(=O)(=O)C=C)cc2)cc1 | -4% | 0.032µM* | -39% | -20% | 19% | x
Cc1nn2c(N3CCOCC3)c3c(nc2c1-c1ccccc1)CCCC3 | 3% | u | u | -20% | 14%[38.3 µM] | -2[1.84 µM]
Cc1cc2cc3c(cc2nc1SCC(=O)Nc1nc(C)c(C)s1)OCO3 | 2% | u | -3%[46.1 µM] | -20% | 8.9µM* | u
CN(C)c1nnnn1-c1ccc(Oc2ccccc2)cc1 | x | -5% | -8% | x | u | x
O=C(c1ccco1)N1CCN(C(=O)c2ccc(COc3ccc4c(c3)CCC4)o2)CC1 | 0% | 28µM* | -18%[46.1 µM] | 28µM* | 21%[38.3 µM] | 6
COc1cc(/C=C2\SC(=O)NC2=O)ccc1Oc1ccc([N+](=O)[O-])cn1 | x | x | -58% | x | x | x
